Results reported in the supplement of paper PMC13380429.

Test system: Vero E6 infected with SARS-CoV-2
Assay: inhibition of SARS-CoV-2 cytopathic effect; higher = more antiviral protection, active = above 15
Settings: 48 h

Measured: inhibition of SARS-CoV-2 cytopathic effect

Cc1cc(C(=O)N2Cc3cnn(C)c3Nc3ccccc32)ccc1CNC(=O)N1CCC[C@H]1C(=S)N1CCCN(C)CC1
inactive: 1 nM -0.76% | 8.33 nM -1.38% | 100 nM -3.62% | 833.33 nM -1.74% | 10000 nM -2.86%

C#CC1(OCC(O)CN2CCN(c3cccc(C(F)(F)F)c3)CC2)CCCCC1 (stereo not given) [terciprazine]
inactive: 1 nM 0.45% | 8.33 nM -1.84% | 100 nM -0.67% | 833.33 nM 3.5% | 10000 nM -3.3%

COc1ccc(-c2c(C)c(C(=O)NN3CCCCC3)nn2-c2ccc(Cl)cc2Cl)cc1
inactive: 1 nM -1.3% | 8.33 nM -1.23% | 100 nM -5.55% | 833.33 nM -3.38% | 10000 nM -1.1%

C[N+]1(C)CCC(=C(c2ccccc2)c2ccccc2)CC1 [diphemanil]
inactive: 1 nM -0.26% | 8.33 nM -0.4% | 100 nM -0.53% | 833.33 nM 2.17% | 10000 nM 2.09%

CCCCC(=O)O[C@]1(C(=O)CO)CC[C@H]2[C@@H]3CCC4=CC(=O)CC[C@]4(C)[C@H]3[C@@H](O)C[C@@]21C [hydrocortisone-valerate]
inactive: 1 nM -0.15% | 8.33 nM 3.88% | 100 nM 4.88% | 833.33 nM 4.12% | 10000 nM -1.55%

Cc1ccc([N+](=O)[O-])cc1S(=O)(=O)N(C)C
inactive: 1 nM -1.97% | 8.33 nM -4.63% | 100 nM -0.38% | 833.33 nM -0.5% | 10000 nM -0.2%

OCc1cc(C(O)CNCCCCCCOCCCCc2ccccc2)ccc1O (stereo not given) [salmeterol]
inactive: 1 nM 0.19% | 8.33 nM 2.26% | 100 nM 10.4% | 833.33 nM 1.95% | 10000 nM -1.77%

CCC(=O)OCC(=O)[C@@]1(OC(=O)CC)[C@@H](C)C[C@H]2[C@@H]3CCC4=CC(=O)C=C[C@]4(C)[C@@]3(F)[C@@H](O)C[C@@]21C
inactive: 1 nM -0.73% | 8.33 nM 0.98% | 100 nM -1.61% | 833.33 nM 0.59% | 10000 nM -0.08%

CCCOc1ccc(C(=O)OCCN(CC)CC)cc1N [proxymetacaine]
inactive: 1 nM 1.69% | 8.33 nM 1.71% | 100 nM 2.25% | 833.33 nM 0.25% | 10000 nM 2%

Cc1cccc(C)c1OCC(C)N (stereo not given) [mexiletine]
inactive: 1 nM 4.03% | 8.33 nM 3.45% | 100 nM 2.85% | 833.33 nM 7.08% | 10000 nM 5.03%

CN1C(=O)CN=C(c2ccccc2)c2cc(Cl)ccc21 [diazepam]
inactive: 1 nM -0.19% | 8.33 nM 0.35% | 100 nM 1.99% | 833.33 nM 0.56% | 10000 nM 0.22%

COC(=O)C1=C(C)NC(C)=C(C(=O)OCCN2CCN(C(c3ccccc3)c3ccccc3)CC2)C1c1cccc([N+](=O)[O-])c1 (stereo not given) [manidipine]
inactive: 1 nM 1.55% | 8.33 nM 1.19% | 100 nM -0.02% | 833.33 nM 1.16% | 10000 nM -7.15%

COc1ccc2c(c1)C=C1Cn3c-2c(C2CCCCC2)c2ccc(cc23)C(=O)NS(=O)(=O)N(C)CCOCCN(C)C1=O
inactive: 1 nM 3.67% | 8.33 nM 0.37% | 100 nM 0.59% | 833.33 nM 2.72% | 10000 nM 8.22%

O=[N+]([O-])c1cc2nc(O)c(O)nc2cc1[N+](=O)[O-]
inactive: 1 nM -4.28% | 8.33 nM -0.96% | 100 nM -0.81% | 833.33 nM -1.99% | 10000 nM 0.49%

CCCS(=O)(=O)Nc1ccc(F)c(C(=O)c2c[nH]c3ncc(-c4ccc(Cl)cc4)cc23)c1F [vemurafenib]
inactive: 1 nM 3.98% | 8.33 nM 1.81% | 100 nM -0.86% | 833.33 nM 2.45% | 10000 nM 4.29%

Cc1cccc(C)c1NC1=NCCCS1 [xylazine]
inactive: 1 nM 1.43% | 8.33 nM 1.2% | 100 nM 1.06% | 833.33 nM -1.24% | 10000 nM -0.19%

Oc1c(I)cc(I)c2cccnc12 [iodoquinol]
inactive: 1 nM -0.28% | 8.33 nM 2.09% | 100 nM -1.12% | 833.33 nM 1.46% | 10000 nM 0.59%

O=C1c2ccccc2CCC1CNCCc1ccc(O)cc1 (stereo not given)
inactive: 1 nM 0.05% | 8.33 nM -1.18% | 100 nM -2.27% | 833.33 nM -0.45% | 10000 nM -0.46%
